Source: PubChem BioAssay
Active and inactive are the calls of the source. Unless noted, how the calls were made is not given here.

Columns and labels:
[1] = anti-His antibody binders, primary screen, artefact control for SMM control protein annotation, biochemical, small-molecule microarray, 635 nm fluorescence (AID 1128); conditions: anti-His Alexa647 antibody binding, higher = more signal;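 further: score merges feature fluorescence with signal-to-noise for each printed compound spot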
[2] = system: Human papillomavirus type 1a E7 protein (residues 1-88); assay: HPV1a E7 small-molecule binders, primary screen, biochemical, small-molecule microarray, residues 1-88, 635 nm (AID 1129); conditions: small-molecule microarray binding, fluorescence 635 nm; higher = more signal
[3] = target: Focal adhesion kinase 1 (Homo sapiens) (UniProt Q05397); assay: small-molecule microarray binders of FAK, primary screen, biochemical, 635/667 nm fluorescence, BSA, DTT (AID 1130); conditions: PTK2 binding, 635 nm fluorescence, higher = more signal;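 further: composite of spot emission at 667 nm and signal to noise over triplicate slides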
Focal adhesion kinase 1 (Homo sapiens), sequence (Q05397 whole entry, looked up): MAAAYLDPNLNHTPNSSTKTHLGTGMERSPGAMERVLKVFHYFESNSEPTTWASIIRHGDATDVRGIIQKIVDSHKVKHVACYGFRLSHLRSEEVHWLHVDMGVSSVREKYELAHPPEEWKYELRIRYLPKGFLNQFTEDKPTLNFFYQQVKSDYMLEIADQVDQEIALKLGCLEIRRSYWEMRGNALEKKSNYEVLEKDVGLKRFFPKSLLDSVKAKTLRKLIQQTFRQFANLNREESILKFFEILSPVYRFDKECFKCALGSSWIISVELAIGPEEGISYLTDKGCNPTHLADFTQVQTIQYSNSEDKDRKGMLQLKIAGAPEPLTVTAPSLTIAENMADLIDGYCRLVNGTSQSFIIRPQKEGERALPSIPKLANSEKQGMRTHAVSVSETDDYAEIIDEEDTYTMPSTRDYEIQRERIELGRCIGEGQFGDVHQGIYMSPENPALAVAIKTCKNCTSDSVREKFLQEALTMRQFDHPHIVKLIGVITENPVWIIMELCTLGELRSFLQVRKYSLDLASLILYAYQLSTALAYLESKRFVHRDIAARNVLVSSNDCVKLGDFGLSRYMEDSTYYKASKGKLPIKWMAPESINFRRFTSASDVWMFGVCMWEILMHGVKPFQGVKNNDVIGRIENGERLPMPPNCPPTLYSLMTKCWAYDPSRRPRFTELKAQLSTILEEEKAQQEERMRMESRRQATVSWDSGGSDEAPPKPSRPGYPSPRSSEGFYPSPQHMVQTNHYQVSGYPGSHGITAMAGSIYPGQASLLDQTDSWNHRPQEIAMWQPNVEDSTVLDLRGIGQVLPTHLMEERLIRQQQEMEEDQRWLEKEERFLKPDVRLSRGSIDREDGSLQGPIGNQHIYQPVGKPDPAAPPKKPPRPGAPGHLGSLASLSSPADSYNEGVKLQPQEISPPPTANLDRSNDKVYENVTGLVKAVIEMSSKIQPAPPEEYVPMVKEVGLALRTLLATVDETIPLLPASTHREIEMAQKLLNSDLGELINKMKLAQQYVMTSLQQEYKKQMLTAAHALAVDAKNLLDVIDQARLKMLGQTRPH

[4] = system: Fibrinogen (Alexa647-labelled); assay: fibrinogen binders on compound microarrays, profiling panel, artefact control for SMM control-protein annotation, biochemical, small-molecule microarray, 635/667 nm fluorescence (AID 1131); conditions: fibrinogen-A647 binding fluorescence, higher = more signal;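 further: z-score merges 667 nm fluorescence with per-spot signal-to-noise over triplicate slides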
[5] = target: Follistatin (Homo sapiens) (UniProt P19883); assay: follistatin binders on small-molecule microarrays, primary screen, biochemical, small-molecule microarray, 635/667 nm fluorescence (AID 1132); conditions: FST binding, 635 nm fluorescence, higher = more signal
Follistatin (Homo sapiens), sequence (P19883 whole entry, looked up): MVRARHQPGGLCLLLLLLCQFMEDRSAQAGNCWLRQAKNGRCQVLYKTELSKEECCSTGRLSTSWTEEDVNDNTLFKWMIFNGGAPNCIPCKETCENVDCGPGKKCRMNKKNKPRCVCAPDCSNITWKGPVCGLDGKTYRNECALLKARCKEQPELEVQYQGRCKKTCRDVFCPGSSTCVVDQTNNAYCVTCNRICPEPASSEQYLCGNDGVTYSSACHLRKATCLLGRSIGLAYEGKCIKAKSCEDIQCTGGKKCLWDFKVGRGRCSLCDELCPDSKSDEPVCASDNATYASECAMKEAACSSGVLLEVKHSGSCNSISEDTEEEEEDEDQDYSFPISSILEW

[6] = target: Fibroblast growth factor 2 (Homo sapiens) (UniProt P09038); assay: FGF2 binders on small-molecule microarrays, primary screen, biochemical, small-molecule microarray, 635/667 nm fluorescence (AID 1133); conditions: small-molecule microarray binding, FGF2, fluorescence 635/667; higher = more signal
Fibroblast growth factor 2 (Homo sapiens), sequence (P09038 whole entry, looked up): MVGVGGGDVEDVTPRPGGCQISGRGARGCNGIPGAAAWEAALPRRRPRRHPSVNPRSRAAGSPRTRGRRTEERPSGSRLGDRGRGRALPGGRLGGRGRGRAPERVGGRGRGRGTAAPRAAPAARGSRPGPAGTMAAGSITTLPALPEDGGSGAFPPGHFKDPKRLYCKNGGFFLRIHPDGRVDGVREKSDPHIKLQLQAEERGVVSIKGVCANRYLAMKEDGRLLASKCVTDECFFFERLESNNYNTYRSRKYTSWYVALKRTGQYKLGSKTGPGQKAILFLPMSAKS

[7] = mitochondrial membrane potential change in A549 cells, profiling panel, cell-based, JC-1 fluorescence, basal, 24 h, 100 nL (AID 1138); conditions: higher = more signal;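 further: A549 lung adenocarcinoma cells under basal conditions with no added stimulus; test concentration not given here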
[8] = system: Lefty1; assay: Lefty1 binders on small-molecule microarrays, primary screen, biochemical, small-molecule microarray, 635/667 nm fluorescence (AID 1139); conditions: small-molecule microarray binding, fluorescence 635/667; higher = more signal
[9] = system: wheat germ agglutinin (Triticum aestivum), Alexa647-labelled; assay: wheat germ agglutinin binders on compound microarrays, profiling panel, artefact control for SMM control-protein annotation, biochemical, small-molecule microarray, 635/667 nm fluorescence (AID 1140); conditions: WGA-A647 binding, 635 nm fluorescence, higher = more signal;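 further: score merges 667 nm feature emission with signal to noise over triplicate slides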
[10] = target: Luciferin 4-monooxygenase (Photinus pyralis) (UniProt P08659); assay: firefly luciferase enzyme inhibitors, primary screen, biochemical, luminescence, purified enzyme, 2006 set (AID 1141); conditions: SteadyGlo luminescence, 30 min, higher = more signal, called active from +8 up or from −8 down;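 further: cell-free assay with purified firefly luciferase at 100 ng per well in PBS; test concentration not given here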
Luciferin 4-monooxygenase (Photinus pyralis), sequence (P08659 whole entry, looked up): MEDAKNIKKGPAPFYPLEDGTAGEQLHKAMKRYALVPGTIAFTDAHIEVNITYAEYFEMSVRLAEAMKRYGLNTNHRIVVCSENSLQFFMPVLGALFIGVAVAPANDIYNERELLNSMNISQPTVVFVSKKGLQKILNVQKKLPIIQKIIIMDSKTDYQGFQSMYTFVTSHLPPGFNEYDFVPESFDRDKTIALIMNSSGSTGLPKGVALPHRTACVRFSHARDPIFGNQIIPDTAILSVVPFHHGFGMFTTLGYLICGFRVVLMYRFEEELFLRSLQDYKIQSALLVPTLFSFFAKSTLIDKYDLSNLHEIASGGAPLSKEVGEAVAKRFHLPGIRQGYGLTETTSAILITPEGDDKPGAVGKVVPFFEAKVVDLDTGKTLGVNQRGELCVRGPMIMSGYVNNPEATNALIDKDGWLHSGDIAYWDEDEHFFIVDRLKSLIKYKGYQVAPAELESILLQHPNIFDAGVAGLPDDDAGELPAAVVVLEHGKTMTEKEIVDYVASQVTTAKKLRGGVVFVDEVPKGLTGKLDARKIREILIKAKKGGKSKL

[11] = system: Wnt5a (protein binding on small-molecule microarray); assay: Wnt5a binders on small-molecule microarray, primary screen, biophysical, 635/667 nm fluorescence (AID 1142); conditions: 635 nm fluorescence, higher = more signal;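 further: fluorescence read at 667 nm with signal to noise per printed feature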
[12] = cell viability in Huh7 cells, primary screen, cytotoxicity control for HCV replication inhibitor project, CellTiter-Glo luminescence, basal, 48 h (AID 1143); conditions: Huh7 HCV replicon, higher = more signal, called active from +8 up or from −8 down;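 further: Huh7 hepatoma cells carrying a hepatitis C replication reporter with no stimulus; test concentration not given here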
[13] = P. aeruginosa biofilm formation inhibitors, primary screen, PAO1 strain, BacTiter-Glo luminescence, LB-PBS (AID 1144); conditions: 12 h, higher = more signal
[14] = CREB reporter modulators without forskolin, primary screen, cell-based, PC12, CRE-LacZ reporter, unstimulated (AID 1145); conditions: no forskolin, luminescence, 4.5 h, higher = more signal, called active from +8 up or from −8 down
[15] = CREB reporter modulators under forskolin, primary screen, cell-based, PC12, CRE-LacZ reporter, forskolin-stimulated (AID 1146); conditions: luminescence, 4.5 h, higher = more signal, called active from +8 up or from −8 down;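 further: PC12 cells with 6xCRE LacZ reporter stimulated by forskolin 10 µM; beta-galactosidase reporter signal reflecting CREB driven transcription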
[16] = target: Streptavidin (Streptomyces avidinii) (UniProt P22629); assay: streptavidin binders on small-molecule microarray, primary screen, artefact control for SMM compound annotation, biophysical, 635/667 nm fluorescence (AID 1147); conditions: streptavidin binding, higher = more signal;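 further: signal reflects streptavidin binding to arrayed compounds as a control protein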
Streptavidin (Streptomyces avidinii), sequence (P22629 whole entry, looked up): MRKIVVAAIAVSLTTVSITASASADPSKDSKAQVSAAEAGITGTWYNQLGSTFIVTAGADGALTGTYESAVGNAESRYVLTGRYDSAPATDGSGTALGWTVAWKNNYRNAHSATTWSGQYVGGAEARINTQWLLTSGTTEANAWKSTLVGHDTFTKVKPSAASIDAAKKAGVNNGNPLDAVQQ

[17] = small-molecule binders of probe aInhba, primary screen, biochemical, small-molecule microarray, 635/667 nm fluorescence (AID 1148); conditions: higher = more signal;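 further: score merges 667nm spot fluorescence with signal-to-noise for antibody binding to printed compounds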
[18] = target: Torsin-1A (Homo sapiens) (UniProt O14656); assay: torsin A binders from cell lysate, primary screen, small-molecule microarray, wild-type, 635/667 nm (AID 1149); conditions: COS7 hTOR1A-WT lysate, 635 nm fluorescence, higher = more signal
Torsin-1A (Homo sapiens), sequence (O14656 whole entry, looked up): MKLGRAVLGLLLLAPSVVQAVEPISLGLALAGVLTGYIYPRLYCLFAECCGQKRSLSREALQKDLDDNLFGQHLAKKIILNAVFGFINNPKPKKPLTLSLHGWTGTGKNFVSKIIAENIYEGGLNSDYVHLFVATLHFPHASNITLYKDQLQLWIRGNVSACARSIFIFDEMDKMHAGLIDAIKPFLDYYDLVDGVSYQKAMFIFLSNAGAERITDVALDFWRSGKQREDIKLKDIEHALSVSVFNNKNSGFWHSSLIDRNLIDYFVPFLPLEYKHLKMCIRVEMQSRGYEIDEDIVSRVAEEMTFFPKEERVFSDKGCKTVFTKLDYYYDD

[19] = target: Torsin-1A (Homo sapiens) (UniProt O14656); assay: small-molecule binders of mutant TOR1A in lysate, primary screen, cell lysate, small-molecule microarray, COS7 lysate, 635/667 nm fluorescence (AID 1150); conditions: COS7 hTOR1A mutant lysate, 635 nm fluorescence, higher = more signal;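 further: score pools 667 nm emission and signal to noise measuring lysate protein binding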
[20] = system: Sonic hedgehog protein (Shh); assay: small-molecule binders of Shh protein, primary screen, biochemical, small-molecule microarray, 635/667 nm fluorescence (AID 1151); conditions: small-molecule microarray binding, 635 nm fluorescence; higher = more signal;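 further: Shh protein binding to compounds spotted on small-molecule microarray slides; score combines spot fluorescence intensity with signal-to-noise across triplicate slides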

| Compound | composite z-score [1] | composite z-score [2] | composite z-score [3] | composite z-score [4] | composite z-score [5] | composite z-score [6] | z-score [7] | composite z-score [8] | composite z-score [9] | z-score [10] | composite z-score [11] | z-score [12] | z-score [13] | z-score [14] | z-score [15] | composite z-score [16] | composite z-score [17] | composite z-score [18] | composite z-score [19] | composite z-score [20] |
| --- | --- | --- | --- | --- | --- | --- | --- | --- | --- | --- | --- | --- | --- | --- | --- | --- | --- | --- | --- | --- |
| C=CC[C@@H](OC(=O)Nc1ccc(OC)cc1)c1ccc(O)c(F)c1 | 0.0579 | -0.0596 | 0.676 | -0.699 | 0.0619 | -0.448 | -1.71 | -0.201 | -0.733 | -4.17 (inactive) | -0.115 | -4.67 (inactive) | -0.933 (inactive) | 2.26 (inactive) | 10.1 (active) | -0.716 | -0.106 | -0.0579 | 0.327 | 0.174 |
| CCCCC(CC)C(O)C1C=CC2C(=O)N(C)C(=O)C2N1Nc1ccccc1 (stereo not given) | 1.51 | 1.21 | 0.592 | 0.852 | 0.22 | -0.364 | 0.665 | -0.118 | 0.795 | 0.546 (inactive) | 0.122 | 0.136 (inactive) | -0.152 (inactive) | -0.14 (inactive) | 0.184 (inactive) | 0.454 | 0.017 | -0.111 | 0.254 | -0.76 |
| COCCOC(=O)N1C(=O)[C@@]2(c3cc(C#CCCO)ccc31)[C@H](C(=O)Nc1nc3ccccc3s1)[C@H]1C(=O)O[C@H](c3ccccc3)[C@H](c3ccccc3)N1[C@@H]2c1ccc(O)cc1 | 2.54 | 1.24 | 0.978 | 0.919 | 1.38 | 1.28 | -0.137 | 1.05 | 0.777 | 0.57 (inactive) | 0.73 | -1.16 (inactive) | 0.263 (inactive) | -0.168 (inactive) | 2.14 (inactive) | 0.809 | 0.279 | 0.772 | 0.833 | 1.06 |
| COC(=O)[C@@]1(Cc2ccccc2)[C@H]2c3cc(C(=O)N4CCCC4)n(CCc4ccccn4)c3C[C@H]2CN1C(=O)c1ccccc1 | -0.295 | 1.28 | 1.34 | 1.01 | 0.758 | -0.28 | -0.0942 | 0.0814 | 1.16 | 2.38 (inactive) | 0.372 | -0.917 (inactive) | 1.09 (inactive) | 0.201 (inactive) | 0.755 (inactive) | 1.94 | 0.605 | 1.11 | 1.4 | 0.311 |
| COc1ccc(CCNC(=O)[C@@]2(c3ccc([N+](=O)[O-])cc3)CC(=O)N(C3CCCCC3)[C@@H]2c2ccc(CO)cc2)cc1 | 1.84 | 1.22 | 0.757 | 0.393 | 0.695 | 0.373 | 2.09 | -0.381 | 0.793 | -1.74 (inactive) | 0.199 | -1.48 (inactive) | 0.733 (inactive) | -0.125 (inactive) | -1.11 (inactive) | 0.0841 | 0.249 | 0.358 | 0.56 | 0.137 |
| CCCCCN1CC=CC23O[C@@H]4/C=C\CCC(C)OC(=O)C4[C@H]2C(=O)N(C(CO)C(C)C)[C@@H]3C1=O (stereo not given in full) | 1.03 | -0.46 | 1.94 | -1.41 | 0.032 | -0.318 | -0.87 | 0.287 | 1.41 | 0.551 (inactive) | -0.236 | 0.209 (inactive) | -1.34 (inactive) | -1.58 (inactive) | -0.601 (inactive) | -0.282 | -0.101 | -1.36 | -0.303 | 0.866 |
| CCCCCN1CC=CC23O[C@@H]4C=CCCOC(=O)C4[C@H]2C(=O)N(CCCCCCO)[C@@H]3C1=O (stereo not given in full) | 2.82 | -0.0566 | -0.0757 | -1.21 | -0.444 | -0.439 | 0.608 | -0.0715 | -0.411 | -0.086 (inactive) | -0.296 | -0.181 (inactive) | -0.00872 (inactive) | -1.03 (inactive) | -0.215 (inactive) | -0.943 | -0.263 | 1.13 | 2.1 | 0.0725 |
| O=C(NCc1ccc(F)cc1)[C@H]1C[C@H]2C(=O)NCC(=O)N2[C@H]1c1ccc(O)cc1 | 1.63 | -0.121 | 0.0061 | 0.611 | 1.45 | 1.89 | 0.576 | 1.35 | 0.187 | -0.0852 (inactive) | 0.205 | -0.764 (inactive) | 0.3 (inactive) | 0.0124 (inactive) | -0.0067 (inactive) | -0.311 | 0.177 | 0.134 | 1.82 | 1.69 |
| C=CCNC(=O)[C@@H]1[C@H]2C(=O)O[C@H](c3ccccc3)[C@H](c3ccccc3)N2[C@H](c2ccccc2OCCO)[C@@]12C(=O)Nc1ccc(C#CCC(C(=O)OC)C(=O)OC)cc12 | 1.03 | 1.2 | 0.978 | 0.0251 | 0.67 | 0.335 | -1.44 | -0.0767 | 0.551 | -0.238 (inactive) | 0.0142 | -6.3 (inactive) | 0.616 (inactive) | -0.191 (inactive) | -1.03 (inactive) | 0.0625 | 0.84 | 0.834 | 0.566 | 0.499 |
| C=CCOC(=O)[C@@H]1[C@H]2C(=O)O[C@H](c3ccccc3)[C@H](c3ccccc3)N2[C@H](c2ccc(OCCOC(=O)[C@@H]3C[C@@H]4C(=O)N[C@@H](CCCC[N+](C)(C)C)C(=O)N4[C@@H]3c3ccc(O)cc3)cc2)[C@@]12C(=O)Nc1ccc(I)cc12 | 2.68 | 1.15 | 0.67 | 0.412 | 1.12 | 1.24 | -1.76 | 1.08 | 0.216 | -2.38 (inactive) | 0.865 | -0.731 (inactive) | -1.37 (inactive) | -1.35 (inactive) | 0.206 (inactive) | -0.111 | 0.0665 | 1.22 | 0.781 | 1.83 |
| CO[C@H]1O[C@H](CO)[C@@H](OC(=O)Nc2ccccc2)[C@H](OC(=O)c2cc3ccccc3[nH]2)[C@H]1OC(=O)c1cc2ccccc2[nH]1 | 0.568 | 0.181 | 0.353 | 0.475 | 1.13 | 1.61 | 0.132 | 0.532 | 0.562 | -0.378 (inactive) | 0.411 | -4.49 (inactive) | -0.735 (inactive) | -0.211 (inactive) | -0.331 (inactive) | -0.265 | 0.0636 | 0.289 | 0.311 | 1.3 |
